In the supplement of paper PMC7724964:

T1: STAM 1-143 VHS (domain begin residue: 1, domain end residue: 143), Q92783
T1 chain: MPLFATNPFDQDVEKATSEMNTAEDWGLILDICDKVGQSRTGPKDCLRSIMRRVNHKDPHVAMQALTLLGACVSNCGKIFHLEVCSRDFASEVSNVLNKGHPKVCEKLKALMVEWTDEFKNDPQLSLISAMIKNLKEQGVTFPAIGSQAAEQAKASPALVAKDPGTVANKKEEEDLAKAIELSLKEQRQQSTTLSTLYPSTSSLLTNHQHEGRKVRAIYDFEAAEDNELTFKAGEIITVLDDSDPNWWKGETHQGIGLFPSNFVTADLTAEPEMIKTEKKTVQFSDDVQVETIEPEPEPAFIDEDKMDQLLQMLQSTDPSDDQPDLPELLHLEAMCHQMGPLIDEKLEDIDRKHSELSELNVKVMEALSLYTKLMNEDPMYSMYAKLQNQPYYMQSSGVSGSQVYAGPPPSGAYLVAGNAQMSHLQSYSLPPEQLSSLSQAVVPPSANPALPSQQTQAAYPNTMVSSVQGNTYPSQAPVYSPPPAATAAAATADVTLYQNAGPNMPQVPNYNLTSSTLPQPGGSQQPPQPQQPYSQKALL

T2: SPSB4 1-273 SPRY (domain begin residue: 1, domain end residue: 273), Q96A44
T2 chain: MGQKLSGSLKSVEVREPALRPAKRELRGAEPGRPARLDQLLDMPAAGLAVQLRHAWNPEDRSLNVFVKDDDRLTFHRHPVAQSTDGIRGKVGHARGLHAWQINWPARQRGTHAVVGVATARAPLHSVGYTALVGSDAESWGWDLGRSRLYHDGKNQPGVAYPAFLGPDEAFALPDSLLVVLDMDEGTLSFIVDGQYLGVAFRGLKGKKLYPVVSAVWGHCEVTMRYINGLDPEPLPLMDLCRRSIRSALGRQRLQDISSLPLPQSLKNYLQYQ

T3: TERF1 58-268 TRF (domain begin residue: 58, domain end residue: 268), P54274
T3 chain: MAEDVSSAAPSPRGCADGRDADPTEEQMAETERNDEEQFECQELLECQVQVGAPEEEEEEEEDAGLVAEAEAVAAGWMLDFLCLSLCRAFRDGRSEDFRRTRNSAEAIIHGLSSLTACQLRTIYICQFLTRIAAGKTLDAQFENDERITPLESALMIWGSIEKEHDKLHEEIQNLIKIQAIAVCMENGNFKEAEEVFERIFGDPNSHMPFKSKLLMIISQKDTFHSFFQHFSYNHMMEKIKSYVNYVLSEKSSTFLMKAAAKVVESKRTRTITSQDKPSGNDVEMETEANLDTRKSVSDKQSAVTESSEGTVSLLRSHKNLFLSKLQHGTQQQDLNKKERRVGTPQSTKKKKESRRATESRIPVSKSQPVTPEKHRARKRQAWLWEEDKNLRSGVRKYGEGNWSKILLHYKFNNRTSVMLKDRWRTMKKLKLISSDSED

T4: SPSB2 26-221 SPRY (domain begin residue: 26, domain end residue: 221), Q99619
T4 chain: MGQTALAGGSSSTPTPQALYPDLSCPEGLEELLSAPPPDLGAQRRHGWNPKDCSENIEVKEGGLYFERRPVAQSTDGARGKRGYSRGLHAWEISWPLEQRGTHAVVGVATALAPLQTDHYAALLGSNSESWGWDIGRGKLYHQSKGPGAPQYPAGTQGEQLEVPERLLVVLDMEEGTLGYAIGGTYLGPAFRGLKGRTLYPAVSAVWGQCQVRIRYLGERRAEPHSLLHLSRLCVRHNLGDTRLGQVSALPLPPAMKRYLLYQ

T5: TDRD1 261-449 TUDOR (domain begin residue: 261, domain end residue: 449), Q9BXT4
T5 chain: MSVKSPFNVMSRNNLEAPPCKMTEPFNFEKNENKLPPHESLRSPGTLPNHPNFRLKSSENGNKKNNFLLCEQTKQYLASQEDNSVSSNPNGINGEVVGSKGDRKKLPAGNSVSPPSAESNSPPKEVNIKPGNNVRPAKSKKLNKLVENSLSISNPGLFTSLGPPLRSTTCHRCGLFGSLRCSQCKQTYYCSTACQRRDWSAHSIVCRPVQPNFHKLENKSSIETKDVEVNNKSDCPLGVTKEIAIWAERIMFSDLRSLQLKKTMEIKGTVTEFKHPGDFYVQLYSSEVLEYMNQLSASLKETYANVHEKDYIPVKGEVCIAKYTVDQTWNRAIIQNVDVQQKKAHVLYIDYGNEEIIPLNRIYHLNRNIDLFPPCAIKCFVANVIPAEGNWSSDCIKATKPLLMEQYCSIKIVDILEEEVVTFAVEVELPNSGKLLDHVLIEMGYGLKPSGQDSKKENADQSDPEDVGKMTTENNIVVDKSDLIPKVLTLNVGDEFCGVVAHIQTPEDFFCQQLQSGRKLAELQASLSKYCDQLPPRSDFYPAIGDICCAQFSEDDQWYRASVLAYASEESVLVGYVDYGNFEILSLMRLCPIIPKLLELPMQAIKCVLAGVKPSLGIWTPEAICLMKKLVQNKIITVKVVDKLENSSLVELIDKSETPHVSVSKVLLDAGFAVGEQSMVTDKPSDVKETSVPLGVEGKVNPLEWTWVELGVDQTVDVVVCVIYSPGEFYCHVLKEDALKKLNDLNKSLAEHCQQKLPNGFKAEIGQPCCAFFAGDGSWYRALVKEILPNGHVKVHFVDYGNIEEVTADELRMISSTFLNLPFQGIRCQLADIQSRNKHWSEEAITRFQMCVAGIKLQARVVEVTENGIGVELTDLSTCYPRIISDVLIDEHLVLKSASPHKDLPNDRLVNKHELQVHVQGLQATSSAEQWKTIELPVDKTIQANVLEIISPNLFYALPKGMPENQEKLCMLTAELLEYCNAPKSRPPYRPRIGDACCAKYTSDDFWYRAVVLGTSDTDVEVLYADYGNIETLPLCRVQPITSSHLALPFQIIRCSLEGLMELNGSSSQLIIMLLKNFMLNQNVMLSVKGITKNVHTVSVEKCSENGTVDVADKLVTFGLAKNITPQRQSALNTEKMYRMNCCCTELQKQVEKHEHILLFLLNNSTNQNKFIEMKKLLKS

T6: TCEA2 231-299 TFIIS_C (domain begin residue: 231, domain end residue: 299), Q15560
T6 chain: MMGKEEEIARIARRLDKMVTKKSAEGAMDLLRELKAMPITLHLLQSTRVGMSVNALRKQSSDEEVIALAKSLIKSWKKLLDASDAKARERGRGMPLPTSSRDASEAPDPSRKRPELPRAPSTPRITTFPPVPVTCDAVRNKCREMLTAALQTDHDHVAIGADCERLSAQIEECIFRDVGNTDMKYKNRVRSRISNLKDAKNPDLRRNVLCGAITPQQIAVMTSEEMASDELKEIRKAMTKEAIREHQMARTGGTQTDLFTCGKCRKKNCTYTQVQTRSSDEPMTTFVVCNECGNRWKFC

T7: TDRKH 290-430 TUDOR+SNase (domain begin residue: 290, domain end residue: 430), Q9Y2W6
T7 chain: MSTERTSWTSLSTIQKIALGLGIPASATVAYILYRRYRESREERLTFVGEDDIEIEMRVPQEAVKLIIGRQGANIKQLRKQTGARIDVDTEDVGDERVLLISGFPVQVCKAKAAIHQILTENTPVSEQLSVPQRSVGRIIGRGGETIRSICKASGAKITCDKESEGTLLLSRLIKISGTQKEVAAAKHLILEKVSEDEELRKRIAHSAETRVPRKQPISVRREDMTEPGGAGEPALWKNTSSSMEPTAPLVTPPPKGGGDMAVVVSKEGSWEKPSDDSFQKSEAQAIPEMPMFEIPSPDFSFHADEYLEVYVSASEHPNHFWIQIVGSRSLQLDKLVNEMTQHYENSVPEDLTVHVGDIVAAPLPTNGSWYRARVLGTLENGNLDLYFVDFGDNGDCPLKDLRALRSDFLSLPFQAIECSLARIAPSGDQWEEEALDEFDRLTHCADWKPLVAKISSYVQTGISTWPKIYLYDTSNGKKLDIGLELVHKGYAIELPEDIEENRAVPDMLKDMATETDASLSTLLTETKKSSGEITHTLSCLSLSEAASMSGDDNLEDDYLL


These binders were tested against TLN1 309-401 IRS (domain begin residue: 309, domain end residue: 401), Q9Y490 (assay: phage ELISA signal ratio (GST-PRM binding over GST background); higher = stronger binding of peptide-phage to the PRM).
Method in brief: (§1)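 Five rounds of selection were carried out against human peptide recognition domains fused to the C-terminus of glutathione S-transferase (GST) and expressed in 96-well plates. The M13 phage library presented randomized hexadecapeptides, cysteine-free and glycine-flanked, on the gene-8 major coat protein. For each value, the phage ELISA signal on the GST-domain fusion was divided by the signal on GST alone.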

Chain of TLN1 309-401 IRS (domain begin residue: 309, domain end residue: 401), Q9Y490 (Q9Y490 whole entry, the tested form may be a part): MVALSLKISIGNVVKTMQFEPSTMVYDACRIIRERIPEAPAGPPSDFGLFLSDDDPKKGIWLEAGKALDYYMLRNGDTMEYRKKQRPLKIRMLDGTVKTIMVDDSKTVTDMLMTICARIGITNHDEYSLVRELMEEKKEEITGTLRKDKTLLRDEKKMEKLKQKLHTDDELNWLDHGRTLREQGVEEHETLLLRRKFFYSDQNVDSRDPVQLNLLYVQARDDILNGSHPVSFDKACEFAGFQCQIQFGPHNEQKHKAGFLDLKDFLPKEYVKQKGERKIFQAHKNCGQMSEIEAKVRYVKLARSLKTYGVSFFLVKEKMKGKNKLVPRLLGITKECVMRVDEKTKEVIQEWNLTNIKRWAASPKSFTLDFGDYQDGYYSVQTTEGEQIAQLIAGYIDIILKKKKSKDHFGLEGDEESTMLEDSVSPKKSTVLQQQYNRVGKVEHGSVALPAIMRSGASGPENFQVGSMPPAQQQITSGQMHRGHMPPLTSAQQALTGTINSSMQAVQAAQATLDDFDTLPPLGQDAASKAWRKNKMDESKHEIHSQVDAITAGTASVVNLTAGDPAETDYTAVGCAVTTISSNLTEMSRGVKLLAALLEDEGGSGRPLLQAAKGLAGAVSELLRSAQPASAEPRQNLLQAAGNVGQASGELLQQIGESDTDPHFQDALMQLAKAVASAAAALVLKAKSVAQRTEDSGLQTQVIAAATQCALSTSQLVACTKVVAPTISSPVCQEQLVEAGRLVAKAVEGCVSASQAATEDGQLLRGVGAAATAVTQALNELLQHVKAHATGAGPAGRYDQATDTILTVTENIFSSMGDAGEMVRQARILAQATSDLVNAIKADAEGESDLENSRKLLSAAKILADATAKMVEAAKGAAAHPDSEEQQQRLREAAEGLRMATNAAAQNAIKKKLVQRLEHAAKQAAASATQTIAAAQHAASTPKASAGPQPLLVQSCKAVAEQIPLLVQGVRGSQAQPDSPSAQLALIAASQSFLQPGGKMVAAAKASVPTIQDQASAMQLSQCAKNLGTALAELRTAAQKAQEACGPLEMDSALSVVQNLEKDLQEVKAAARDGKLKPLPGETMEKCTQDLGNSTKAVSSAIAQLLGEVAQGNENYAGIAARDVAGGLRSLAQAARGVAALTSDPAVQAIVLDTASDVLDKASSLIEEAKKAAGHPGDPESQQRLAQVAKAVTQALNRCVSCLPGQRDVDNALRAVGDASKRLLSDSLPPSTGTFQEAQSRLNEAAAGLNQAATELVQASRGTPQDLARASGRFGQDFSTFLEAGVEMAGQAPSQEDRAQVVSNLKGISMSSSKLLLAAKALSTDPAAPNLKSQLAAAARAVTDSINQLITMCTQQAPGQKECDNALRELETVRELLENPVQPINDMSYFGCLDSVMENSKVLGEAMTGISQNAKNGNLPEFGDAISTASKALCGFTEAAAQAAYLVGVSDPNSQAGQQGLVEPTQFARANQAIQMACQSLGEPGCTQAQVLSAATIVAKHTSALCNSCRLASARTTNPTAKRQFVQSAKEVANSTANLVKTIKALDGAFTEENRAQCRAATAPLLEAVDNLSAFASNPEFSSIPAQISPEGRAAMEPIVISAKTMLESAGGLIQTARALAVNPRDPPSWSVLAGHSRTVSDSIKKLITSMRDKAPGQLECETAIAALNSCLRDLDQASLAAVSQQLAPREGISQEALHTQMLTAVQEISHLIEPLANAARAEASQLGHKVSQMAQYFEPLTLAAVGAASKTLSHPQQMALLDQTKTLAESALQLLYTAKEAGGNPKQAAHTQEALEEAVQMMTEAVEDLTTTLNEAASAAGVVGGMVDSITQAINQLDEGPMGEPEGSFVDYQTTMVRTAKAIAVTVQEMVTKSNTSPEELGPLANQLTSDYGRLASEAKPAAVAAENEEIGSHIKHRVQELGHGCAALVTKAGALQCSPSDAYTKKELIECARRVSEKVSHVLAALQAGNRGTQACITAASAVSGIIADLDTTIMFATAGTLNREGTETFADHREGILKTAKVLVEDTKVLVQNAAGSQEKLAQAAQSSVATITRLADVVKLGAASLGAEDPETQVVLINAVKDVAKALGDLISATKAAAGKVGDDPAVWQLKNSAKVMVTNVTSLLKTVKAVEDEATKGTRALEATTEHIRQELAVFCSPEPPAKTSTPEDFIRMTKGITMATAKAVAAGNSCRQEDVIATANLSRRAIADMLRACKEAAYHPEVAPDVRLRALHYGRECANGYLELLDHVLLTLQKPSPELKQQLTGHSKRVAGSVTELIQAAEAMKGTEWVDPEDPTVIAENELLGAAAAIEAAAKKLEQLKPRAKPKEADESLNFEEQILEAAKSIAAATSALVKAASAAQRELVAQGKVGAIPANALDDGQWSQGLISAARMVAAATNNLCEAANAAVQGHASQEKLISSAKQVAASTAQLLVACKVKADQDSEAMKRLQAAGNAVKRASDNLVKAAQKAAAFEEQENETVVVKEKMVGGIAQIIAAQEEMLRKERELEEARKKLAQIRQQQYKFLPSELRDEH

Row | Binder | phage ELISA signal ratio
1 | EFTMNWQYPTQYNFIQ | 15.3
2 | VETQWEQWQEYGLKFS | 16.2

Biological target: T1, STAM 1-143 VHS (domain begin residue: …
Experiment: as above
Method in brief: as §1

Row | Binder | phage ELISA signal ratio
3 | DQEWLSKPWQFWAMDM | 4.69
4 | TQFNMHDEALFMTKLF | 19.2
5 | HESMVMFTDEFFQQYL | 5.23
6 | NKHDTEEFMVRTFLSE | 6.48
7 | EPYMIQVPWESHWDVH | 9.25
8 | PFDAWPIGWEIQQQYF | 8.91

These binders were tested against TLN2 312-417 IRS (domain begin residue: 312, domain end residue: 417), Q9Y4G6 in the same assay as above.
Method in brief: as §1

Chain of TLN2 312-417 IRS (domain begin residue: 312, domain end residue: 417), Q9Y4G6 (Q9Y4G6 whole entry): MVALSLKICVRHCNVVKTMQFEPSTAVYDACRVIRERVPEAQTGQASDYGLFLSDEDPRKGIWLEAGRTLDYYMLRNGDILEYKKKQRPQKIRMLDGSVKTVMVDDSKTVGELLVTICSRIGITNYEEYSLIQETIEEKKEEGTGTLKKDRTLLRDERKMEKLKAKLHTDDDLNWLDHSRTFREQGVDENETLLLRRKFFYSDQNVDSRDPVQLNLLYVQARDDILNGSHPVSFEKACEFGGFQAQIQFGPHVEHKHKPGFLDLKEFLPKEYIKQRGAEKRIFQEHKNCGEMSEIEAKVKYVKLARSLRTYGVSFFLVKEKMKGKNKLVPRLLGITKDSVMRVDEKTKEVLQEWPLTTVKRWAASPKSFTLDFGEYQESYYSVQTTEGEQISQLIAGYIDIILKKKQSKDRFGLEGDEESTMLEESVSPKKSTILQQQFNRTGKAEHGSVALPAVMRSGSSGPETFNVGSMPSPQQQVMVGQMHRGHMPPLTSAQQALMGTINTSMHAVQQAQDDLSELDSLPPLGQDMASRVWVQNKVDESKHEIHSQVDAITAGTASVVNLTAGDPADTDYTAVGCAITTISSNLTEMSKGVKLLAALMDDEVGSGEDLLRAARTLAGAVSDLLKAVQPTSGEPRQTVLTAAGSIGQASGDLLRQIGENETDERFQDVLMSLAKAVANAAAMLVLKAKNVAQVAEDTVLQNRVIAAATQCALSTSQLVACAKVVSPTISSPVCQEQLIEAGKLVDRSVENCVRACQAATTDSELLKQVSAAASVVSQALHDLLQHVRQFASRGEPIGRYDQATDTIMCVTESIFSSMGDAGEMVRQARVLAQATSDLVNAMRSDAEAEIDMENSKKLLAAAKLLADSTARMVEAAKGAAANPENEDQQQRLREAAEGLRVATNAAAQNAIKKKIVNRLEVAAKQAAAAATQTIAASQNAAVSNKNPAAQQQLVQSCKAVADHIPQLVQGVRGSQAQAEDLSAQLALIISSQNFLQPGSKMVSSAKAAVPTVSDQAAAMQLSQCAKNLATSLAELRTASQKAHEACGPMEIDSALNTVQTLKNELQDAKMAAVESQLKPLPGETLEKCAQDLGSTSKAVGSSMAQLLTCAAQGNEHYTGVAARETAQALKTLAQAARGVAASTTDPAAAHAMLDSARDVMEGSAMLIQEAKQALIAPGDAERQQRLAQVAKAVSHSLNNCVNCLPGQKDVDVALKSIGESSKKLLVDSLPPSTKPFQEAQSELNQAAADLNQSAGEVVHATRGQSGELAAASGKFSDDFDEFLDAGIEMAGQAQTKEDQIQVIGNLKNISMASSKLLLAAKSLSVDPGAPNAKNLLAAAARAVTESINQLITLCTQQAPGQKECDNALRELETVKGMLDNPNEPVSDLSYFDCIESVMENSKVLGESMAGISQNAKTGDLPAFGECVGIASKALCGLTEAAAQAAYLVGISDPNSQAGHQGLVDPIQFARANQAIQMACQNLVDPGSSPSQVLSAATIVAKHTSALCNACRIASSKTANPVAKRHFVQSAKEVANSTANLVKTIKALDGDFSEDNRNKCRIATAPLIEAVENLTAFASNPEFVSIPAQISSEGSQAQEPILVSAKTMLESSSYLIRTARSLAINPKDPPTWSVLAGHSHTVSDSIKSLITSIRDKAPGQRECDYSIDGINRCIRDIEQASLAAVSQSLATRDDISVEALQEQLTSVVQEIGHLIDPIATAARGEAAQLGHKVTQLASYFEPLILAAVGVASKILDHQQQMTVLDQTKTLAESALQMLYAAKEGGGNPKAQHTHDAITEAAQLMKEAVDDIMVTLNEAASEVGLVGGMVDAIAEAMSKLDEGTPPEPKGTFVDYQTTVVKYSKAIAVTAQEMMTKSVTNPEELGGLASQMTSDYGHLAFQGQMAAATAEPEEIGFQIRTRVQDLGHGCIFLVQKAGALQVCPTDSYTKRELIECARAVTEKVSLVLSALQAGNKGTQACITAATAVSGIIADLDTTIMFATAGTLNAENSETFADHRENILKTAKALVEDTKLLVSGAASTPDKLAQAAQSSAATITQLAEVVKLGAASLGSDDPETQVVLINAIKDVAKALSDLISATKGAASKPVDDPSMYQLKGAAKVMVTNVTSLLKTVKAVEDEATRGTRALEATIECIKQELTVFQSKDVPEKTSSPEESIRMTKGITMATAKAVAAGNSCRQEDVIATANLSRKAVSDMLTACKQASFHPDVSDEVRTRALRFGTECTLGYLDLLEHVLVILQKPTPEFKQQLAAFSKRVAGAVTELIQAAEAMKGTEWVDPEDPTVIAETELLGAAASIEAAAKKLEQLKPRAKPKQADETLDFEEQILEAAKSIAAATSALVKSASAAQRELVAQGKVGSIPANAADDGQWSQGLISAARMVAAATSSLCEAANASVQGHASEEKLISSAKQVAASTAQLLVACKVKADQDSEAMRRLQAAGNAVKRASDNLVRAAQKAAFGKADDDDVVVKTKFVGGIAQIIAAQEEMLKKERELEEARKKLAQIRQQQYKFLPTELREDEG

Row | Binder | phage ELISA signal ratio
9 | DMVWTNSFLHSHSQLV | 19.5
10 | WDLNAQVEHMWQYGIA | 15.9
11 | VENVYYGPYQWEGSFQ | 15.4
12 | NENGSYEEHLAWTWGF | 17.6
13 | NQDRVWVGNSAFKSPD | 22

Biological target: T2, SPSB4 1-273 SPRY (domain begin residue: …
Experiment: as above
Method in brief: as §1

Row | Binder | phage ELISA signal ratio
14 | MVQDSINNNNWLVPWV | 7.42
15 | WDFVGEWDSNNNTVTR | 7.05

Biological target: T3, TERF1 58-268 TRF (domain begin residue: …
Experiment: as above
Method in brief: as §1

Row | Binder | phage ELISA signal ratio
16 | SFPLEFTTDYMYNLMA | 18.2
17 | LGHTTAEMIDYMELQW | 15.3

Biological target: T4, SPSB2 26-221 SPRY (domain begin …
Experiment: as above
Method in brief: as §1

Row | Binder | phage ELISA signal ratio
18 | DKYWPVDPNNNMPRFG | 37.4
19 | KKDWNNNIEAWLVGEE | 36.6
20 | PEFLDENNNVDVGHTW | 38.3
21 | PARDINNNAATAYINV | 39.5
22 | EYTLDENANMEQLWEV | 35.8
23 | WDLDWAVSDHNGNVMV | 41.6
24 | YEIMENNNWLNNAGVF | 40.1

What follows are binders tested against SUB1 58-127 PC4 (domain begin residue: 58, domain end residue: 127), P53999 in the same assay as above.
Method in brief: as §1

Row | Binder | phage ELISA signal ratio
25 | DEEEWWWQFQSHQLPE | 8.77

Biological target: T5, TDRD1 261-449 TUDOR (domain begin …
Experiment: as above
Method in brief: as §1

Row | Binder | phage ELISA signal ratio
26 | ELWQHWDMWNVEEPEF | 7.88
27 | IWDQWYEWNSEWDRLP | 3.57

Biological target: T6, TCEA2 231-299 TFIIS_C (domain begin …
Experiment: as above
Method in brief: as §1

Row | Binder | phage ELISA signal ratio
28 | WAWEDMWFMEQLESTE | 3.89

Biological target: T7, TDRKH 290-430 TUDOR+SNase (domain begin …
Experiment: as above
Method in brief: as §1

Row | Binder | phage ELISA signal ratio
29 | HEQNRMDVRNDGRTGF | 8
